In all, about 5,500 compounds went through this assay and about 2,000 (36%) were called active. Not shown: some 18% with an inconclusive outcome. No stated cut-off is given here; in the data, active means normalized growth mostly below about 0.91 (no sharp cut-off); inconclusive means no clear call, values can overlap the other calls; inactive means mostly above about 0.92. Some of the results follow.
Assay: chemical genetic growth profiling, strain panel (AID 1159580);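 further: tested at 20 µM; growth read once vehicle control cultures reached saturation at 30 °C; 1 = growth at the plate median or of vehicle wells; lower values mean less growth of the strain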
Details: growth OD

Measured: normalized growth

Cc1onc(-c2ccccc2Cl)c1C(=O)N[C@@H]1C(=O)N2[C@@H]1SC(C)(C)[C@@H]2C(=O)O
inactive: S. cerevisiae deletion strains, locus YJR066W, strain TOR1, active compounds read low 0.986 | S. cerevisiae deletion strains, locus YKL009W, strain mrt4, active compounds read low 1.02 | S. cerevisiae deletion strains, locus YKL068W, active compounds read low 1.02 | S. cerevisiae deletion strains, locus YKL085W, strain MDH1 (second series), active compounds read low 1.02 | S. cerevisiae deletion strains, locus YKL085W, strain MDH1, active compounds read low 1.02 | S. cerevisiae deletion strains, locus YKL160W, strain elf1, active compounds read low 1.02 | S. cerevisiae deletion strains, locus YKL190W, strain CNB1, active compounds read low 1.01 | S. cerevisiae deletion strains, locus YKR001C, strain vps1, active compounds read low 1.03 | S. cerevisiae deletion strains, locus YKR026C, strain gcn3, active compounds read low 1.05 | S. cerevisiae deletion strains, locus YKR091W, strain srl3, active compounds read low 1.02 | S. cerevisiae deletion strains, locus YLL001W, strain dnm1, active compounds read low 1.02 | S. cerevisiae deletion strains, locus YLL026W, active compounds read low 1.01 | S. cerevisiae deletion strains, locus YLL041C, strain sdh2, active compounds read low 1.02 | S. cerevisiae deletion strains, locus YLR027C, strain aat2, active compounds read low 1.01 | S. cerevisiae deletion strains, locus YLR039C, strain RIC1, active compounds read low 1.02 | S. cerevisiae deletion strains, locus YLR058C, strain SHM2, active compounds read low 1.02 | S. cerevisiae deletion strains, locus YLR102C, strain apc9, active compounds read low 1.03 | S. cerevisiae deletion strains, locus YLR113W, strain HOG1, active compounds read low 1.05 | S. cerevisiae deletion strains, locus YLR221C, strain rsa3, active compounds read low 0.979 | S. cerevisiae deletion strains, locus YLR258W, strain gsy2, active compounds read low 1.02 | S. cerevisiae deletion strains, locus YLR262C, strain YPT6 (second series), active compounds read low 1 | S. cerevisiae deletion strains, locus YLR262C, strain YPT6, active compounds read low 1.01 | S. cerevisiae deletion strains, locus YLR268W, strain sec22, active compounds read low 1.04 | S. cerevisiae deletion strains, locus YLR320W, strain mms22, active compounds read low 1 | S. cerevisiae deletion strains, locus YLR330W, strain CHS5, active compounds read low 1.01 | S. cerevisiae deletion strains, locus YLR342W, strain FKS1 (second series), active compounds read low 1.02 | S. cerevisiae deletion strains, locus YLR342W, strain FKS1, active compounds read low 1.02 | S. cerevisiae deletion strains, locus YLR357W, strain rsc2, active compounds read low 1.03 | S. cerevisiae deletion strains, locus YLR370C, strain arc18, active compounds read low 1.02 | S. cerevisiae deletion strains, locus YLR371W, strain rom2, active compounds read low 1.03 | S. cerevisiae deletion strains, locus YLR384C, strain iki3, active compounds read low 1.02 | S. cerevisiae deletion strains, locus YLR418C, strain cdc73, active compounds read low 1.04 | S. cerevisiae deletion strains, locus YML016C, strain PPZ1, active compounds read low 1.01 | S. cerevisiae deletion strains, locus YML032C, strain rad52, active compounds read low 1.01 | S. cerevisiae deletion strains, locus YML120C, strain ndi1, active compounds read low 1.04 | S. cerevisiae deletion strains, locus YML124C, strain tub3, active compounds read low 1.03 | S. cerevisiae deletion strains, locus YMR058W, strain fet3, active compounds read low 1.04 | S. cerevisiae deletion strains, locus YMR078C, strain ctf18, active compounds read low 1.04 | S. cerevisiae deletion strains, locus YMR125W, strain sto1, active compounds read low 1.04 | S. cerevisiae deletion strains, locus YMR129W, active compounds read low 1.01 | S. cerevisiae deletion strains, locus YMR205C, strain PFK2, active compounds read low 1.04 | S. cerevisiae deletion strains, locus YMR223W, strain ubp8, active compounds read low 1.02 | S. cerevisiae deletion strains, locus YMR231W, strain pep5, active compounds read low 1.02 | S. cerevisiae deletion strains, locus YMR263W, strain SAP30, active compounds read low 1.02 | S. cerevisiae deletion strains, locus YMR307W, strain GAS1, active compounds read low 1.03 | S. cerevisiae deletion strains, locus YNL067W, strain RPL9B, active compounds read low 1.02 | S. cerevisiae deletion strains, locus YNL071W, strain lat1, active compounds read low 1.01 | S. cerevisiae deletion strains, locus YNL153C, strain GIM3, active compounds read low 1.01 | S. cerevisiae deletion strains, locus YNL183C, strain NPR1, active compounds read low 0.968 | S. cerevisiae deletion strains, locus YNL209W, strain ssb2, active compounds read low 1.01 | S. cerevisiae deletion strains, locus YNL233W, strain BNI4, active compounds read low 1.01 | S. cerevisiae deletion strains, locus YNL248C, strain rpa49, active compounds read low 0.948 | S. cerevisiae deletion strains, locus YNL250W, strain rad50, active compounds read low 1.01 | S. cerevisiae deletion strains, locus YNL271C, strain bni1, active compounds read low 1.03 | S. cerevisiae deletion strains, locus YNL298W, strain CLA4, active compounds read low 1.04 | S. cerevisiae deletion strains, locus YNL307C, strain MCK1, active compounds read low 1.04 | S. cerevisiae deletion strains, locus YNL322C, strain KRE1 (second series), active compounds read low 1.01 | S. cerevisiae deletion strains, locus YNL322C, strain KRE1, active compounds read low 1 | S. cerevisiae deletion strains, locus YNR049C, strain mso1, active compounds read low 1.02 | S. cerevisiae deletion strains, locus YNR052C, strain pop2, active compounds read low 1.01 | S. cerevisiae deletion strains, locus YOL012C, strain htz1 1.96 | S. cerevisiae deletion strains, locus YOL147C, strain pex11, active compounds read low 1.03 | S. cerevisiae deletion strains, locus YOR001W, strain rrp6, active compounds read low 1.04 | S. cerevisiae deletion strains, locus YOR061W, strain CKA2, active compounds read low 1.01 | S. cerevisiae deletion strains, locus YOR069W, strain VPS5, active compounds read low 1.01 | S. cerevisiae deletion strains, locus YOR070C, strain gyp1, active compounds read low 1.01 | S. cerevisiae deletion strains, locus YOR080W, strain dia2, active compounds read low 1.03 | S. cerevisiae deletion strains, locus YOR083W, strain WHI5, active compounds read low 1.03 | S. cerevisiae deletion strains, locus YOR106W, strain vam3, active compounds read low 1.03 | S. cerevisiae deletion strains, locus YOR136W, strain idh2, active compounds read low 1.03 | S. cerevisiae deletion strains, locus YOR144C, strain elg1, active compounds read low 1.02 | S. cerevisiae deletion strains, locus YOR184W, strain ser1, active compounds read low 1.03 | S. cerevisiae deletion strains, locus YOR231W, strain MKK1, active compounds read low 1.01 | S. cerevisiae deletion strains, locus YOR265W, strain rbl2, active compounds read low 1.02 | S. cerevisiae deletion strains, locus YOR270C, strain vph1, active compounds read low 1.04 | S. cerevisiae deletion strains, locus YOR290C, strain snf2, active compounds read low 1.01 | S. cerevisiae deletion strains, locus YOR316C, strain cot1, active compounds read low 1.03 | S. cerevisiae deletion strains, locus YPL051W, strain arl3, active compounds read low 1.02 | S. cerevisiae deletion strains, locus YPL055C, strain LGE1, active compounds read low 1.03 | S. cerevisiae deletion strains, locus YPL078C, strain atp4, active compounds read low 1.03 | S. cerevisiae deletion strains, locus YPL106C, strain sse1, active compounds read low 1.03 | S. cerevisiae deletion strains, locus YPL240C, strain hsp82, active compounds read low 1.01 | S. cerevisiae deletion strains, locus YPL241C, strain CIN2, active compounds read low 1 | S. cerevisiae deletion strains, locus YPL256C, strain CLN2, active compounds read low 1.01 | S. cerevisiae deletion strains, locus YPR119W, strain clb2, active compounds read low 1.03 | S. cerevisiae deletion strains, locus YPR141C, strain kar3, active compounds read low 1.04 | S. cerevisiae deletion strains, locus YPR163C, strain tif3, active compounds read low 1.04 | S. cerevisiae deletion strains, locus YPR167C, strain met16, active compounds read low 1.03 | S. cerevisiae deletion strains, strain wtn01, active compounds read low 1.02 | S. cerevisiae strains, strain wild type, active compounds read low 1.01

Reference: PubChem BioAssay AID1159580 (chemical genetic matrix, 2015)
